Measured values taken from PubChem BioAssay AID1663 (Broad Institute, 2009).
About 660 (0.22%) of roughly 300,000 compounds were called active. This is one part of a sample in which actives are shown more often than they occur.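 Rule for the calls: active = mean replicate score, as percent of positive control, at or above 50; inconclusive = mean below 50 but at least one replicate at or above 50; inactive = mean and every replicate below 50.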

assay: inhibitors of platelet dense granule secretion, primary screen, cell-based, MLPCN, human platelets (AID 1663); conditions: human platelet-rich plasma, SFLLRN dense granule ATP release, luminescence; hits give high values;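 compounds screened at 7.5 µM in platelet-rich plasma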

Structure (SMILES) | inhibition
Cc1ccc(NC(=O)CSCC(=O)Nc2sccc2C#N)cc1 | -1.59% (inactive)
COc1ccc(C2CC(=O)Nc3sc(=N)c4c(N)c(C#N)c(N)nc4c32)cc1OC (stereo not given) | 92.7% (active)
CCCCC(=O)Nc1ccccc1N1CCN(c2ccc(F)cc2)CC1 | 2.05% (inactive)
COc1ccc(-c2cn3ccc(C)cc3n2)cc1 | 64.2% (active)
COc1cccc(C(=O)Nc2ccc(N3CCN(C(=O)c4ccco4)CC3)cc2)c1 | -47.4% (inactive)
O=[N+]([O-])c1ncc(Br)cc1Nc1ccccc1 | -1.96% (inactive)
Cc1ccc(NS(=O)(=O)c2ccc(C(=O)NCCCN3CCOCC3)cc2)cc1 | -3.44% (inactive)
O=C(c1ccco1)N1CCN(CCOc2ccccc2)CC1 | -1.03% (inactive)
CCOc1ccc(CCNC(=O)COC(=O)C2CCN(c3ccc(C(F)(F)F)cn3)CC2)cc1OCC | -1.24% (inactive)
Cc1cccc(N2CC(C)Cn3c2nc2c3c(=O)n(CC(=O)OCc3ccccc3)c(=O)n2C)c1 (stereo not given) | 55.7% (active)
CC(=O)Nc1ccc(C(=O)/C=C/c2ccc[nH]2)cc1 | -21.1% (inactive)
COc1ccc(C(=O)Nc2ccccc2C(=O)N/N=C/c2ccc(O)c(OC)c2)cc1 | 97.1% (active)
O=C1c2ccccc2C2=Nc3ccccc3SC(c3ccccc3F)C12 (stereo not given) | 2.23% (inactive)
C/C(=N\Nc1nncc2ccccc12)c1ccc(Cl)c([N+](=O)[O-])c1 | -6.62% (inactive)
Cn1c(=O)n(CCc2ccccc2)c(=O)c2c1nc1n2CCCN1c1ccccc1 | -2.86% (inactive)
CCn1c(SC(C)C(=O)Nc2ccc(N3CCOCC3)cc2)nnc1-c1ccco1 (stereo not given) | -6.89% (inactive)
CCOC(=O)c1cnc2nc(SCc3ccccc3Cl)[nH]n2c1=O | 3.83% (inactive)
COc1ccc(C(C(=O)NC(C)(C)C)N(Cc2ccc(F)cc2)C(=O)CCC(=O)Nc2cc(C)on2)cc1 (stereo not given) | 2.89% (inactive)
COc1ccc(S(=O)(=O)NCCCc2ccccc2)cc1 | 16% (inactive)
O=C(CN(C(=O)c1nsc(Cl)c1Cl)c1cccc(F)c1)NC1CCCC1 | -4.29% (inactive)
CC(C)(C)c1cc[n+](-c2[nH]c(=O)sc2/C=N/N=C(\[O-])c2ccccc2)cc1 | 3.87% (inactive)
O=C(CSc1ccc2nnc(-c3ccccc3)n2n1)N1CCCc2ccccc21 | 17.4% (inactive)
CC(C)=CCN1CCN(Cc2cc3ccccc3[nH]2)CC1CCO (stereo not given) | 9.2% (inactive)
O=C(c1ccco1)N1CCN(C(=O)c2ccc(COc3ccc(F)cc3)o2)CC1 | 60.5% (active)
COC(C[C@@H](O)[C@H](C)[C@H](O)COCc1ccccc1)OC | -0.14% (inactive)
O=C1NNC(c2ccccc2)=N/C1=C\c1ccc(Cl)cc1 | -15.9% (inactive)
[O-][N+]12CCCCC1CCCC2CO (stereo not given) | 4.81% (inactive)

Structure (SMILES) | inhibition
CN(C)c1nc(=Nc2cccc(Cl)c2)ss1 | -3.66% (inactive)
CCOc1ccc(S(=O)(=O)Nc2cccc(C(=O)NCC3(N4CCCCC4)CCCCC3)c2)cc1 | 5.48% (inactive)
O=C(Nc1ccc(S(=O)(=O)NCC2CCCO2)cc1)c1ccc(F)cc1 (stereo not given) | -4.99% (inactive)
COc1cccc(C(C(=O)NC2CCCC2)N(C(=O)c2ccco2)c2cccc(C(C)=O)c2)c1OC (stereo not given) | -1.88% (inactive)
O=C(O)CC/C(=C\c1cc2c(cc1Br)OCO2)c1nc2ccccc2s1 | 17.4% (inactive)
COc1ccc(C(=O)Nc2ccccc2C(=O)NCc2ccco2)cc1 | 12% (inactive)
CC(=O)Nc1ccc(S(=O)(=O)NCC2CCC(C(=O)NCCc3ccccc3)CC2)cc1 (stereo not given) | -0.696% (inactive)
COc1ccccc1C(=O)COC(=O)CNS(=O)(=O)c1ccc(NC(C)=O)cc1 | 6.24% (inactive)
CN1CCN(c2ccc(NC(=O)c3ccccc3)cc2)CC1 | 28.5% (inactive)
O=C(COC(=O)c1ccc[nH]c1=O)Nc1ccc2c(c1)OC(F)(F)O2 | 5.92% (inactive)
O=C(Nc1cccc(-c2cscn2)c1)C1CCN(Cc2ccsc2)CC1 | -6.81% (inactive)
CC1CCCCN1S(=O)(=O)c1ccc(S(=O)(=O)N(CC(=O)Nc2ccccc2)Cc2cccs2)cc1 (stereo not given) | 50.6% (active)
CC(C(=O)NC1CCCCC1)N1C(=O)c2cccc3cccc1c23 (stereo not given) | 7.75% (inactive)
CCOc1ccc(C2C3=C(CCCC3=O)N(CC(=O)O)C3=C2C(=O)CCC3)cc1 | -23.7% (inactive)
COC(=O)c1c(NC(=O)CN2C(=O)NC(CCc3ccccc3)C2=O)sc2c1CCCCC2 (stereo not given) | -0.263% (inactive)
CC1CCCCN1S(=O)(=O)c1ccc(C(=O)Nc2nnc(-c3cccs3)o2)cc1 (stereo not given) | -0.561% (inactive)
CCC1CCCCN1C(=S)Nc1ccc(S(=O)(=O)Nc2ncccn2)cc1 (stereo not given) | -1.83% (inactive)
CSCCC(NC(=O)COc1ccccc1)C(=O)OCCOc1ccc(F)cc1 (stereo not given) | -11.3% (inactive)
Cc1nc2cc(NC(=O)Nc3cccc(F)c3)ccc2n1C | 56.5% (active)
CC1(c2ccc(Cl)cc2Cl)NC(=O)N(CC(=O)Nc2cccnc2Cl)C1=O (stereo not given) | -2.12% (inactive)
COc1ccc(-n2cc(-c3ccccc3)c3c(=S)nc[nH]c32)cc1 | 5.15% (inactive)
COCCN(CCOC)c1nc(N)c2c(N)nc3c(c2c1C#N)CC(=O)N3Cc1ccc(Cl)cc1 | -8.74% (inactive)
Cc1nn(CC(=O)Nc2ccc3c(c2)OCO3)c(C)c1[N+](=O)[O-] | 11.1% (inactive)
COc1ccc(C(C)=O)cc1CN1C(=O)NC2(CCCCC2C)C1=O (stereo not given) | -14.5% (inactive)
Cc1cccc(N=C2NN=C(c3c[nH]c4ccccc34)CS2)c1 | -0.733% (inactive)
COc1ccc(C(=O)OCC(=O)NC(=O)CCSc2ccccc2)cc1 | -1.32% (inactive)
CC(C)Cn1c(=O)c2ccccc2n2c(CCC(=O)NCc3ccccn3)nnc12 | 3.52% (inactive)

Structure (SMILES) | inhibition
Cn1cc([N+](=O)[O-])c(C(=O)Nc2ccc3c(c2)OCCO3)n1 | 31.8% (inactive)
CCOC(=O)/C=C/c1ccc(C(F)(F)F)cc1S(=O)(=O)NC(C)(C)C | 0.739% (inactive)
COC(=O)c1sc(NC(=O)c2ccc(OC)cc2OC)nc1C | 57.3% (active)
O=C(Nc1ccn(Cc2ccccc2)n1)c1n[nH]c([N+](=O)[O-])c1Cl | 0.241% (inactive)
Cc1nc(CC(=O)NNS(=O)(=O)c2ccc(F)c(Cl)c2)cs1 | 12.2% (inactive)
O=C1[C@@H]2C(c3cccnc3)=NO[C@@H]2C(=O)N1c1ccc(Cl)cc1Cl | 3.23% (inactive)
O=C(Nc1ccc(Cl)cc1)Nc1ccc(Oc2cccnc2)nc1 | 2.76% (inactive)
Cc1ccc(N=Cc2c(O)n(-c3nccs3)c(=O)c3ccccc23)c(C)c1 | -7.35% (inactive)
O=S(=O)(c1ccccc1)N1CCc2ccccc21 | 2.42% (inactive)
Oc1ccc(CNc2ccccc2O)cc1 | 4.21% (inactive)
Cc1ccc2c(cnn2C(=O)CCC(=O)NC2CCCC2)c1 | 6.24% (inactive)
Cn1nc(C(F)(F)F)c(C(=O)Nc2cccc(C(F)(F)F)c2)c1SCc1ccc(Cl)cc1 | 0.563% (inactive)
Nc1nonc1-n1nnc(C(=O)N/N=C/c2ccc(Cl)cc2)c1-c1ccc2c(c1)OCO2 | 2.68% (inactive)
CCOCCCN(C(=O)Cn1nnc(-c2ccc(OC)c(OC)c2)n1)C(CC)C(=O)NC1CCCC1 (stereo not given) | 7.27% (inactive)
O=C(Nc1ccncc1)Nc1ccc(F)cc1 | 4.47% (inactive)
CCOC(=O)Cc1cc(=O)[nH]c(/N=C(\N)Nc2ccc(OC)cc2)n1 | 8.61% (inactive)
NNC(=O)CNC(c1ccccc1)c1cc(Cl)ccc1NC(=O)c1ccccc1 (stereo not given) | 2.02% (inactive)
c1ccc2[nH]c(-c3nc4ccccc4[nH]3)nc2c1 | 76.6% (active)
C=C(C)COc1ccc(-c2ncncc2-c2ccc(OC)cc2)c(O)c1 | 3.43% (inactive)
CC(CCc1ccc(O)cc1)NCc1ccc(Cl)cc1Cl (stereo not given) | 1.67% (inactive)
COC(=O)c1c(NC(=O)c2ccccc2F)sc2c1C(C(=O)OC)CC2 (stereo not given) | 2.31% (inactive)
CCOc1ccc(/C(O)=C2\C(=O)C(=O)N(c3ccc(OC)cc3)C2c2ccccc2[N+](=O)[O-])cc1 (stereo not given) | 14.9% (inactive)
C=CCNCCCCOc1ccccc1 | 3.06% (inactive)
CCN(CC)S(=O)(=O)c1ccc(-c2cn3ccc(C)cc3n2)cc1 | 5.08% (inactive)
Cc1nonc1C(=O)N/N=C/c1ccc(O)cc1 | 103% (active)
COC(=O)[C@@]12CCCN1[C@H](c1ccc(-c3ccc(F)cc3)c(OC)c1)[C@H]1C(=O)N(C)C(=O)[C@H]12 | 0.984% (inactive)
CCOC(=O)/C(N=Nc1cc(C(=O)O)cc(C(=O)O)c1)=C(\O)CCl | 10.2% (inactive)

Structure (SMILES) | inhibition
O=C(NCc1ccccc1)C1CCN(C(=O)Cc2ccccc2)CC1 | -35.6% (inactive)
CC(=O)c1nnn(-c2ccc(Cl)cc2C#N)c1C | -27.7% (inactive)
OCCC1CN(Cc2cccc(OC3CCCC3)c2)CCN1Cc1ccsc1 (stereo not given) | -11.2% (inactive)
C=CCn1c(C)cc(C(=O)CN2C(=O)c3ccccc3C2=O)c1C | 6.9% (inactive)
CC1(C)CC[C@]2(C(=O)O)CC[C@]3(C)C(=CCC4[C@@]5(C)CC[C@H](O)C(C)(C)C5[C@H](O)C[C@]43C)[C@@H]2C1 (stereo not given in full) | 3.05% (inactive)
O=C(C[n+]1ccccc1)N/N=C/c1ccc(O)cc1 | 2.83% (inactive)
COc1ccc(C(=O)N2CCCC(C(=O)c3ccccc3OC)C2)cc1OC (stereo not given) | 2.76% (inactive)
CCN1CCN(C(=O)c2ccc(CN(c3ccc(C)c(C)c3)S(C)(=O)=O)cc2)CC1 | 3.03% (inactive)
Cc1cccnc1CCNC(=O)C1CCC(=O)N(Cc2cccc(F)c2)C1 (stereo not given) | -10.1% (inactive)
Cc1ccc(OCC(=O)Oc2ccccc2[N+](=O)[O-])cc1 | -2.97% (inactive)
COC(=O)/C=C\C(=O)Nc1cccc([N+](=O)[O-])c1 | 73% (active)
COc1ccc(/C=N/NC(=O)Cn2cc(C(F)(F)F)ccc2=O)cc1 | 3.51% (inactive)
Cc1ccnc(NC(=O)c2ccoc2C)c1 | 50.8% (active)
CCc1cc(CNC(=O)CC2C(=O)NCCN2CC2CCCCC2)on1 (stereo not given) | 4.79% (inactive)
CCOc1ccc(C(=O)Nc2cccc(SC)c2)cc1 | 25.4% (inactive)
O=C(N/N=C/c1ccccn1)c1cccc(NC(=O)c2ccc(Cl)cc2)c1 | 1.55% (inactive)
Cc1c(Cl)cccc1NC(=S)NCC(O)c1ccccc1 (stereo not given) | 3.98% (inactive)
O=C(CN1CCOCC1)N1CCCc2c1c(=O)oc1ccc(OCc3ccccc3)cc21 | -1.74% (inactive)
Cc1cnc(NC(=O)c2ccccn2)s1 | 52.7% (active)
CCOC(=O)C1CCN(Cc2nnc(-c3cccc(Br)c3)o2)CC1 | 2.47% (inactive)
Cc1ccc(S(=O)(=O)N2CCOCC2)cc1C(=O)OC1CCCCC1=O (stereo not given) | -6.92% (inactive)
O=C(NCC1(N2CCCCC2)CCCCC1)c1ccc(NS(=O)(=O)c2ccc(F)cc2)cc1 | 52.6% (active)
COc1cc(NC(=S)NNC(=O)CC(C)C)c(OC)cc1Cl | -6.51% (inactive)
CC(NC(=O)c1ccccc1C(=O)O)c1ccc(-n2ccnc2)cc1 (stereo not given) | 13.8% (inactive)
